# Source: PubChem BioAssay (National Center for Advancing Translational Sciences (NCATS))
# Cruzain Triton = blocks cruzain activity in presence of Triton detergent | 200,000 tested, 0.43% active | Potency, µM, inactives show max response, negative = inhibition, usual class: inhibitors | AID 1478 | purified cruzain, Z-FR-AMC fluorescence, 0.01% Triton;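 also: plate controls were neutral wells for no effect and buffer without enzyme for full effect; nearly all actives have a fitted effect of over 40% in size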
# Target sequence (P25779 123-467 limits assumed): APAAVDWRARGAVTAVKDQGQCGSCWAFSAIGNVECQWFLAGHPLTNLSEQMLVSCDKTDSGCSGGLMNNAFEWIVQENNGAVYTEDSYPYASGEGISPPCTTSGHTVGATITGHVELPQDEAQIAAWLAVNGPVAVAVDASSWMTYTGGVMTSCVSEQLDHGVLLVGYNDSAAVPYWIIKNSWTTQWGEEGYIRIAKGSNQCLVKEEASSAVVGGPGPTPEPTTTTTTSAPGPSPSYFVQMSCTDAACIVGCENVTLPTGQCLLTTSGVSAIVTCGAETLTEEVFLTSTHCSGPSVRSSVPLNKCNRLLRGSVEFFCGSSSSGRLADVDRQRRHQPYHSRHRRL
#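 Cysteine protease activity tested under reducing, mildly acidic conditions (100 mM sodium acetate pH 5.5, 5 mM DTT) plus 0.01% Triton X-100. Cruzain 1.5 nM; substrate Z-FR-AMC 2 uM; 15 min compound preincubation at room temperature.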
# Cruzain noTriton = blocks cruzain activity in detergent-free assay; 200,000 tested, 2.3% active; purified cruzain, Z-FR-AMC fluorescence, no detergent; AID 1476; Potency, µM, without a hit: max response, negative = inhibition, hits mostly inhibitors; P25779;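 also: plate controls were enzyme without inhibitor for no effect and buffer without enzyme for full effect; nearly all actives have a fitted effect of over 40% in size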
#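 Purified cruzain at 1.5 nM, pre-incubated 15 min with compound at room temperature in 100 mM sodium acetate pH 5.5, 5 mM DTT, 0.00005% Triton X-100. Reaction started with 2 uM Z-FR-AMC; AMC fluorescence increase over 60 s gives rate.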
# An asterisk follows results filed as active; u = inconclusive; x = no result given; ! = a repeat was not active. Shown are actives, neighbours in structure and some others; about 2.5% of the full set was active somewhere. Calls follow the shape of the dose curve; as a rule, active = well fitted curve in the direction sought with a large enough effect; inconclusive = small, poorly fitted or top-dose-only effect, or another doubt; inactive = no such curve, though single readings can be large; an effect the other way counts as inactive or inconclusive. Potency is read from the fitted curve at half-maximal effect.
SMILES,Cruzain Triton,Cruzain noTriton
COc1cc(OC)c(NC(=O)Nc2ccc3c(c2)N(C)C(=O)c2ccccc2S3)cc1Cl,-3.6%,u
N=C(N)c1ccccc1,4.3%,-11.2%
COc1cc(OC)c(OC)cc1/C=N/NC(=O)C[n+]1ccccc1,-4.7%,-12.6%
N/C(=N\OC(=O)c1ccc2ccccc2c1)c1ccc(Br)cc1,-1.6%,10µM*
COc1ccc(-c2ccc(CCC(=O)O)n2CC(=O)Nc2cccc(C(F)(F)F)c2)cc1,-16.0%,-7.1%
CCOC(=O)C1CCN(C(=O)Cn2ncc3c4ccccc4n(Cc4ccc(F)cc4)c3c2=O)CC1,-12.4%,u
O=[N+]([O-])c1cc(C(F)(F)F)cc([N+](=O)[O-])c1N1CCN(S(=O)(=O)c2ccccc2)CC1,-6.6%,-3.5%
COc1ccccc1CNC(=O)C(=O)NCC(c1cccs1)S(=O)(=O)c1ccccc1 (stereo unspecified),-1.3%,0.5%
CCN(CC)S(=O)(=O)c1ccc(C(=O)NCCSc2c(-c3ccccc3)[nH]c3ccccc23)cc1,2.0%,u
Cc1ccc(NC(=O)COC(=O)C(CC(C)C)N2C(=O)C3CC=CCC3C2=O)c(C)c1 (stereo unspecified),25.1µM*,8.5%
Cc1ccc(CNC(=O)Cn2c(=O)n(-c3cccc(Cl)c3)c(=O)c3sc4ccccc4c32)cc1,-3.0%,12.6µM*
Cc1ccc(-c2nnn(CC(=O)Nc3ccc(S(=O)(=O)N4CCC(C)CC4)cc3)n2)cc1,2.9%,10µM*
COc1cc2c(cc1NC(=O)C(C)Oc1ccccc1)oc1ccccc12 (stereo unspecified),-8.8%,-13.6%
Cc1nn2c(=O)cc(COC(=O)c3ccccc3NC(=O)C(C)C)nc2s1,0.5%,2.6%
Cc1cc(C)c(-c2csc(-c3cc4ccccc4oc3=O)n2)cc1C,-0.2%,5.2%
CC(Oc1ccc2c(-c3ccccc3)cc(=O)oc2c1)C(=O)O (stereo unspecified),-0.9%,-4.0%
Cc1cccc2c1[nH]c1nc(N/N=C\c3ccco3)nnc12,-1.3%,-10.5%
CCOC(=O)CSc1nc2ccccc2n1CC(=O)N(C(C)C)C(C)C,1.1%,-8.4%
CCOc1c(Br)cc(/C=N\NC(=O)c2ccccc2)cc1OC,-5.0%,-3.5%
O=C1OCCN1C(=O)[C@H]1[C@H](c2ccc(Cl)cc2)C(c2ccc(F)cc2)=NN1c1ccc(Br)cc1,-12.5%,11.2µM*
COc1ccc(Br)cc1Cn1nnc(C(=O)Nc2cccc(SC)c2)c1N,-0.7%,u
COc1ccc(NC(=O)c2csc3c2CCCC3)cc1,-3.4%,-6.1%
Cc1cc(Cc2cc(C)c(N)cc2N)c(N)cc1N,-2.5%,6.4%
COc1cc(/C=N\NC(=O)c2ccc(C)nc2)ccc1OC(=O)c1ccco1,-5.4%,-5.9%
O=C(Cn1c(-c2cccs2)cc2cc(F)ccc21)NCCc1ccc(Cl)cc1,-1.9%,12.6µM*
SMILES,Cruzain Triton,Cruzain noTriton
O=C(Nc1cccc(C(F)(F)F)c1)c1cc2ccc3cccnc3c2[nH]1,-0.2%,-14.0%
CCCCc1oc2ccccc2c1C(=O)c1cc(I)c(OCCN(CC)CC)c(I)c1,12.6µM*!,x
CC1=C(C(=O)Nc2ccccc2C)C(c2ccccn2)n2nc(SCc3ccccc3F)nc2N1 (stereo unspecified),2.4%,2.2%
Cc1ccc(N2CC(NC(=O)Cc3cccs3)CC2=O)cc1C (stereo unspecified),2.1%,-1.7%
Cc1ccc(-c2csc(NC(=O)COc3ccc(N(C)S(=O)(=O)c4ccc(C)cc4)cc3)n2)cc1,0.9%,6.31µM*
O=c1oc2cc(O)ccc2cc1-c1ccc2c(c1)OCCO2,-4.0%,-19.7%
COc1cc(/C=N/O)cc(Cl)c1OC,-3.2%,-2.5%
O=C(Nc1nc(-c2ccc(Cl)s2)cs1)c1ccccc1,-0.6%,-2.9%
Cc1ccc(C)c(CN2C(=O)c3ccccc3S(=O)(=O)c3ccc(C(=O)NCCc4ccc(Cl)cc4)cc32)c1,5.4%,10µM*
O=C(CSc1nnc(-c2ccccc2)c(-c2ccccc2)n1)Nc1ncc(Cl)cc1Cl,-10.8%,31.6µM*
Cc1ccccc1OCCn1cc(/C=C(\C#N)C(=O)NCc2ccco2)c2ccccc21,0.6%,-15.2%
N#Cc1ccccc1CN1C(=O)c2ccccc2Sc2ccc(C(=O)OCc3ccco3)cc21,-7.1%,25.1µM*
Cc1ccc(N2C(=O)CCSC23C(=O)N(Cc2ccc(F)cc2)c2ccccc23)cc1 (stereo unspecified),-1.9%,-18.0%
Cc1ccc(C(=O)c2sc3c(c2N)c(=O)[nH]c(=O)n3CCc2ccccc2)cc1,-14.7%,12.6µM*
COc1ccc(Br)cc1CNC(=O)c1cc(=O)[nH]c2ccc(S(=O)(=O)N3CCCCC3)cc12,0.3%,8.0%
O=C(N/N=C/c1c[nH]c2ccccc12)c1cc(-c2ccccc2)n[nH]1,-13.0%,2.9%
CC1Cc2ccccc2N1Cc1nc2cc(Cl)ccc2c(=O)[nH]1 (stereo unspecified),4.5%,25.1µM*
CCOc1cc(/C=N/NC(N)=O)cc(Br)c1OCc1ccccc1,4.0%,-3.2%
O=C1OCCN1C(=O)[C@H]1[C@H](c2ccc(F)cc2)C(c2ccc(F)cc2)=NN1c1ccc(Br)cc1,-3.3%,25.1µM*
Cc1cc(C)c(/C=C/c2onc(C)c2S(=O)(=O)N2CCC(C(=O)N3CCN(c4ccccc4)CC3)CC2)c(C)c1,-4.4%,-4.9%
COc1ccc(-c2c3c([nH]c(=S)c2C#N)CCC3)cc1,-1.1%,15.8µM*
CCOc1ccc(S(=O)(=O)N2CCN(c3cc(Cl)ccc3Cl)CC2)c2ccccc12,-1.7%,10µM*
Cc1ccc(S(=O)(=O)NCC(=O)OCN2C(=O)c3ccccc3C2=O)cc1,22.4µM*,25.1µM*
CCOc1cc(/C=N/N=C(\N)c2nonc2N)cc(Br)c1OCc1cccc2ccccc12,4.4%,6.31µM*
Cc1cccc(C)c1Nc1nnc(SCc2nc3ccccc3s2)s1,-8.5%,31.6µM*
SMILES,Cruzain Triton,Cruzain noTriton
CCC1=Nc2cc(C(=O)NC3CCCC3)ccc2Sc2ccc(Cl)cc21,-3.5%,7.94µM*
COc1cccc(Cn2c(=O)n(-c3ccccc3C)c(=O)c3c2c2cc(C)ccc2n3C)c1,-9.2%,-1.2%
Cc1ccc(C(=O)N(Cc2ccc(N(C)C)cc2)CC2CCCO2)cc1 (stereo unspecified),-2.2%,5.4%
Cc1nc2nc(-c3ccccc3)cc(=O)n2[nH]1,0.6%,-3.3%
COc1cc(/C=N/NC(=O)CNC(=O)c2ccccc2)ccc1OC(=O)c1cccs1,-5.8%,-0.2%
Cc1cc(C=C(C#N)C#N)c(C)n1-c1ccccc1,-0.5%,-0.6%
CC(NC(=O)C12CC3CC(CC(C3)C1)C2)C(=O)N/N=C/C1=C(N2CCOCC2)C(=C\c2cccc([N+](=O)[O-])c2)/CC1 (stereo unspecified),-7.1%,-21.4%
COC(=O)c1ccccc1NC(=S)N(Cc1ccc2c(c1)OCO2)Cc1cc2cc(OC)ccc2[nH]c1=O,-9.9%,10µM*
O=C(Cc1ccccc1)NC(=S)Nc1cc(C(F)(F)F)ccc1Cl,-1.2%,-3.6%
O=C(O)[C@@H]1[C@H](C(=O)O)[C@]2(Cl)C(Cl)=C(Cl)[C@@]1(Cl)C2(Cl)Cl,-0.2%,4.9%
CCOC(=O)c1ccc(NC(=O)c2ccc3c(c2)NC(=O)c2ccccc2S3)cc1,-0.9%,5.8%
Cc1ccc(C)c(NC(=O)/C(C#N)=C/c2cn(CC(=O)NCc3ccco3)c3ccccc23)c1,10.6%,7.94µM*
Cc1ccc(CN2CCSc3ccc(C(=O)Nc4cc(C)cc(C)c4)cc32)cc1,-19.2%,10µM*
Cc1oc2ccc(O)c(CN3CCCC(C)C3)c2c1C(=O)Nc1ccccc1 (stereo unspecified),-4.2%,-9.2%
CCc1ccc(C(=O)c2c(N)c(-c3nc(-c4ccc5c(c4)OCO5)cs3)c3ccccn23)cc1,-2.0%,2.51µM*
